Results from PubChem BioAssay AID493025 (Johns Hopkins Ion Channel Center, 2011).
About 570 (57%) of roughly 1,000 compounds were called active. How the calls were made is not given here. So high a share suggests a set chosen from earlier hits. Only a sample is shown.

molecular target: Potassium voltage-gated channel subfamily KQT member 2 (Rattus norvegicus) (UniProt O88943); assay: rat KCNQ2 potassium channel inhibitors, confirmation, cell-based, thallium flux (AID 493025); conditions: KCNQ2-expressing cells, at 10 µM; activity change, negative = inhibition: active compounds read low; outcome: inhibition;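 on activity change, negative = inhibition: 0% = vehicle wells and values are ratio percent relative to vehicle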
Sequence (O88943 whole entry, looked up): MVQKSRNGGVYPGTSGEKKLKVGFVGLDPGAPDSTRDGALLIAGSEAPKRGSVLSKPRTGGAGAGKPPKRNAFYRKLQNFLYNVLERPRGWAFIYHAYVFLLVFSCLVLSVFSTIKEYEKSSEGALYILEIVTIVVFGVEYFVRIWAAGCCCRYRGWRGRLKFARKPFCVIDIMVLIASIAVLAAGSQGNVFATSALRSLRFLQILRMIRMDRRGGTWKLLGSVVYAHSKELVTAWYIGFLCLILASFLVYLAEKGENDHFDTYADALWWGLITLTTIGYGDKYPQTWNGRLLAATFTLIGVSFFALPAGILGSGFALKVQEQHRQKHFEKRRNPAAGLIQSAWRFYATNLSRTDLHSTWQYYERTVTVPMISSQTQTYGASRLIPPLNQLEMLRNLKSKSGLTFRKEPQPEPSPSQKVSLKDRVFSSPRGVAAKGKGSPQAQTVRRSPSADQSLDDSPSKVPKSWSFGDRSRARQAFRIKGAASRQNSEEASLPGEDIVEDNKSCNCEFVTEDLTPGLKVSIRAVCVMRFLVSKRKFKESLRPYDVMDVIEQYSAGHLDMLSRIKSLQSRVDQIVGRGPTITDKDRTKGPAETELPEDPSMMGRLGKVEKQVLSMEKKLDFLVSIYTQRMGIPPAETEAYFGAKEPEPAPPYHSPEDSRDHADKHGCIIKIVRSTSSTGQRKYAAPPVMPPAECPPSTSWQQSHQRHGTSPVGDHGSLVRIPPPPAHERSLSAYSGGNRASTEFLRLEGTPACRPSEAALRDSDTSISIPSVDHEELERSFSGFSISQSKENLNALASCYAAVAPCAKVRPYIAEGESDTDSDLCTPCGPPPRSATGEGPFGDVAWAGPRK

Row | Compound | activity change, negative = inhibition
1 | CCOC(=O)N1CCC(N(CCOC)C(=O)Nc2ccc(C)c(C)c2)CC1 | -33% (active)
2 | CN(Cc1ccccc1F)C(=O)C(Cc1ccccc1)NC(=O)c1ccccc1 (stereo unspecified) | -29% (active)
3 | O=C(Nc1ccc(Cl)c(Cl)c1)N1CC=C(c2ccccc2)CC1 | inactive
4 | CCc1ccc(-c2cc(C(=O)NCc3ccco3)c3ccccc3n2)s1 | inactive
5 | CC(C)N(C(=O)CSc1nc(COc2ccccc2)nc2ccccc12)C(C)C | -42.5% (active)
6 | Cc1ccc(C(C)C)cc1OCC(=O)Nc1ccccc1N1CCCC1 | inactive
7 | Cc1ccc(N2C(=O)C3C(c4ccccc4)(C2=O)C3(c2ccccc2)c2ccccc2)cc1 (stereo unspecified) | inactive
8 | COc1ccc(Cl)cc1NC(=O)CN(C)Cc1ccc(OC)c(OC)c1 | inactive
9 | CCOC(=O)C(C)Sc1nc2ccccc2c(=O)n1CC1CCCCC1 (stereo unspecified) | -32% (active)
10 | C=CCn1c(SCC(=O)/C(C#N)=C(\C)N)nc2sc(C)c(C)c2c1=O | inactive
11 | COc1cccc(COc2ccc(N(C)S(=O)(=O)c3ccccc3)cc2)c1 | inactive
12 | Cc1cccc(C(=O)OC(C)C(=O)NC2CCCc3ccccc32)c1O (stereo unspecified) | -27% (active)
13 | Fc1ccc2[nH]c3c(N4CCSCC4)ncnc3c2c1 | -38.5% (active)
14 | CC(C(=O)NCC1CCCCC1)N(C)Cc1cccc(Cl)c1 (stereo unspecified) | -47% (active)
15 | Cc1ccccc1N1CCN(CC(=O)NCc2ccc(Cl)cc2)CC1 | inactive
16 | CC(C)C(NC(=O)OCc1ccccc1)C(=O)OCC(=O)N1C(C)CCCC1C (stereo unspecified) | inactive

Row | Compound | activity change, negative = inhibition
17 | Cc1ccccc1C(=O)Nc1ccccc1Sc1ccccc1 | -26% (active)
18 | COc1ccc(CN(C)C(C)C(=O)NC2CCCc3ccccc32)cc1 (stereo unspecified) | -19.5% (active)
19 | CC(NC(=S)NNS(=O)(=O)c1ccc(C(C)(C)C)cc1)c1ccccc1 (stereo unspecified) | inactive
20 | Cc1ccc(C2=Nc3c(ccc4ccccc34)C(c3ccncc3)=NN2)cc1 | inactive
21 | COC(=O)C1=C(C)N(C(C)c2ccccc2)C(=O)/C1=C\c1ccco1 (stereo unspecified) | -22.5% (active)
22 | O=C(Nc1ccccc1Cl)/C(Cl)=C(\Cl)S(=O)c1ccccc1 (stereo unspecified) | -22.5% (active)
23 | CCc1ccc(-c2nn(-c3ccccc3)cc2CSC(=N)N)cc1 | -37.5% (active)
24 | CCc1ccccc1NC(=O)/C(=C/c1ccccc1)c1ccccc1 | -33% (active)
25 | O=C(OCC(=O)N(CCc1ccccc1)Cc1ccccc1)c1ccccc1[N+](=O)[O-] | inactive
26 | C=CS(=O)c1sc(Cl)c(N2CCOCC2)c1[N+](=O)[O-] (stereo unspecified) | -32.5% (active)
27 | CSCc1cc(N(C)C)nc(SCc2ccc(Cl)cc2Cl)n1 | -19.5% (active)
28 | Cc1nc2ccccc2c(-c2ccccc2)c1C(=O)c1ccccc1 | -31% (active)
29 | Cc1ccc(C(=O)c2c(NC(=O)c3ccccc3)sc(C)c2C)cc1 | -21% (active)
30 | CCc1ccc2ncc(C(=O)c3ccccc3)c(N3CCOCC3)c2c1 | -20.5% (active)
31 | CC(C)[C@H](NC(=O)OCc1ccccc1)C(=O)OCc1ccccc1 | -23.5% (active)
